# Experimental data published in PubChem BioAssay (NCI).
# About 83,000 compounds went through this panel and 20% of them were active in at least one assay; those are over-represented in the sample as a whole.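 Single-concentration screen, 48 h exposure, 96-well plates. Endpoint: percent growth. Below 10 = active.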 Values without a mark were called inactive. Activity calls are given as the source filed them.
# How the values were obtained:
# Assay in all cases: NCI-60 one-dose screen, 48 h (100 = growth as untreated, 0 = no growth, -100 = all killed)
# HCT-15 colon = conditions: 10 µM unless noted
# HT29 colon = conditions: 10 µM unless noted
# SNB-75 CNS = conditions: 10 µM unless noted
# SNB-19 CNS = conditions: 10 µM unless noted
# U251 CNS = conditions: 10 µM unless noted
# PC-3 prostate = conditions: 10 µM unless noted
# SK-MEL-5 melanoma = conditions: 10 µM unless noted
# UACC-62 melanoma = conditions: 10 µM unless noted
# LOX IMVI melanoma = conditions: 10 µM
# SK-MEL-28 melanoma = conditions: 10 µM unless noted
# SK-MEL-2 melanoma = conditions: 10 µM unless noted
# EKVX NSCLC = conditions: 10 µM unless noted
# SN12C renal = conditions: 10 µM unless noted
# TK-10 renal = conditions: 10 µM unless noted
# ACHN renal = conditions: 10 µM unless noted
# CAKI-1 renal = conditions: 10 µM unless noted
# A498 renal = conditions: 10 µM unless noted
# MOLT-4 leukemia = conditions: 10 µM unless noted
# CCRF-CEM leukemia = conditions: 10 µM unless noted
# UO-31 renal = conditions: 10 µM unless noted
Compound,growth (HCT-15 colon),growth (HT29 colon),growth (SNB-75 CNS),growth (SNB-19 CNS),growth (U251 CNS),growth (PC-3 prostate),growth (SK-MEL-5 melanoma),growth (UACC-62 melanoma),growth (LOX IMVI melanoma),growth (SK-MEL-28 melanoma),growth (SK-MEL-2 melanoma),growth (EKVX NSCLC),growth (SN12C renal),growth (TK-10 renal),growth (ACHN renal),growth (CAKI-1 renal),growth (A498 renal),growth (MOLT-4 leukemia),growth (CCRF-CEM leukemia),growth (UO-31 renal)
CCOC(=O)CNC(=O)Sc1ccc(C(C)(C)C)cc1,94.3%,114%,75.7%,103%,83.5%,106%,107%,91%,83.9%,113%,87.1%,111%,93.5%,96%,101%,100%,119%,32.5%,–,–
CN=S(=O)(OCCCCCOS(=O)(=NC)c1ccc(C)cc1)c1ccc(C)cc1 (stereo not given),108%,95.8%,77.1%,97.3%,93.8%,75.6%,93.8%,86.5%,88.1%,93.5%,94%,95.4%,95.1%,118%,77.2%,74.6%,87.6%,78.6%,39.6%,–
C=CCc1cc(OC)c(O)c(OC)c1,98.7%,99.7%,90.9%,109%,97.2%,95.4%,99.8%,103%,101%,108%,102%,101%,102%,113%,–,97.6%,–,102%,109%,92.5%
COc1nc2ccccc2s1,98%,102%,81%,110%,108%,89.1%,97.5%,103%,82.1%,100%,100%,108%,99.3%,111%,94.6%,90.5%,101%,103%,102%,–
COC1OC(C(COC(C)=O)OC(C)=O)C(OC(C)=O)C(OC(C)=O)C1OC(C)=O (stereo not given),92.5%,105%,97.6%,99.4%,101%,107%,106%,110%,103%,105%,113%,–,107%,107%,95.3%,96.2%,125%,–,104%,83.8%
CC1(C)OC2C(CO)OC(n3ccc(=O)[nH]c3=O)C2O1 (stereo not given),102%,94.3%,106%,100%,87.6%,90.2%,97.9%,93.9%,101%,108%,96.6%,104%,90.1%,87.2%,104%,101%,75.9%,92.3%,101%,–
CCOC(=O)c1c[nH][nH]c1=O,103%,105%,118%,99.1%,103%,108%,105%,96.2%,97.8%,127%,94.1%,116%,104%,111%,–,–,98.5%,106%,107%,93.7%
COc1cc(C(=O)NC(=S)NCc2ccncc2)cc(OC)c1OC,95.5%,89.2%,92.5%,106%,98.7%,95.9%,90.3%,99.3%,97.7%,102%,89.5%,99.4%,102%,103%,–,91.4%,–,86.1%,99.5%,77.4%
Cc1[nH]n(-c2ccccc2)c(=O)c1C=NC(=S)C(N)=S,99.3%,111%,87.5%,96.8%,100%,85.8%,99.3%,93%,99.7%,110%,109%,103%,105%,125%,100%,97.2%,93.8%,–,94.1%,–
CC(=O)c1cccc(O)c1,101%,92.1%,91.4%,108%,97.2%,106%,100%,109%,94.6%,109%,103%,–,107%,90%,103%,97.9%,38.3%,95.9%,106%,90.5%
CC(=O)Nc1ccc(C(=O)c2ccc(S(=O)(=O)Nc3ccccc3)cc2)cc1,104%,96.7%,78.1%,80.3%,91.9%,87.2%,89.8%,83.1%,91.6%,114%,80.6%,105%,98.6%,–,104%,106%,79.2%,102%,82.8%,85.7%
O=c1nc(Nc2cccc(Cl)c2)oc2cc(Cl)oc(=O)c12,83.4%,85.5%,67.2%,94.3%,79.6%,61.8%,106%,78.7%,73.5%,85.5%,-14.9% (active),116%,86.1%,98.1%,81.3%,79.6%,103%,21.5%,56.7%,–
CSc1cnc2ccccc2n1,104%,83.2%,107%,99.5%,94.1%,89.6%,105%,97.1%,96.4%,110%,86%,103%,94.4%,94.1%,107%,97%,105%,107%,113%,–
S=C=Nc1ccc2ccccc2c1,96.6%,105%,94.5%,101%,97.8%,102%,106%,102%,94.2%,111%,106%,103%,111%,109%,–,–,–,98.1%,106%,85.1%
C=C(OC(C)=O)c1ccccc1,114%,98.4%,98%,106%,89.8%,79.4%,101%,97%,94.4%,118%,96.9%,111%,96%,100%,115%,100%,95.3%,–,83.5%,–
O=C(NC(=S)N1CC=CCC1)c1ccccc1,102%,100%,111%,105%,104%,98.5%,104%,107%,107%,115%,84.4%,111%,88.4%,94.5%,94.3%,105%,93.1%,94.2%,121%,–
